A selection: hits, their analogues and other compounds. The true share with any hit is near 21%.
Shiga toxin inh – inhibitors of Shiga toxin in Vero cells; AID 2315; inhibition, % at 38.7 µM; actives 9.2% (n = 290,000); Vero cells, Shiga toxin protein synthesis inhibition reporter; in the data active = inhibition mostly above about 28%, no sharp cut-off; inactive = mostly below about 43%; note: 0% is about no effect
Pf growth 96h – inhibits malaria parasite growth, 96 h. actives 6.9% (n = 320,000). Potency, µM (series often up to 28.7 µM), without a hit: top-dose activity change, negative = inhibition, most hits filed as inhibitors. P. falciparum luciferase reporter growth, 96 h; active = well fitted inhibition curve with a large enough effect; inconclusive = small, poorly fitted or top-dose-only effect, or another doubt; inactive = no such curve, though single readings can be large or run the other way; note: potency is the fitted concentration of half-maximal effect; % is set by controls: 0 for no effect and ±100 for the full control effect
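P. falciparum expressing integrated firefly luciferase grown in erythrocytes (2% hematocrit, 0.05% parasitemia final) with compounds for 96 hours at 37 C, 5% CO2. Growth inhibition read as loss of luminescence after adding luciferase detection reagent.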
CHX counter – counter-screen hit for Shiga toxin inhibitors, cycloheximide | cell reporter, cycloheximide protein synthesis inhibition counterscreen | max response, % | actives 12% (n = 300,000); in the data active = max response mostly above about 13%, no sharp cut-off; inactive = mostly below about 14%; note: read at 38.3 µM for the half of the compounds with a filed dose; 0% is about no effect
Pf growth 48h – inhibits P. falciparum growth in the first generation, 48 h; P. falciparum luciferase growth in erythrocytes, 48 h; actives 5.9% (n = 310,000); Potency, µM (titrated, usually from 28.7 µM), inactives show top-dose activity change, negative = inhibition, usual class: inhibitors; AID 504832; active = well fitted inhibition curve with a large enough effect; inconclusive = small, poorly fitted or top-dose-only effect, or another doubt; inactive = no such curve, though single readings can be large or run the other way; note: potency is the fitted concentration of half-maximal effect; % is set by controls: 0 for no effect and ±100 for the full control effect
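Erythrocytes infected with P. falciparum carrying an integrated firefly luciferase reporter (2% hematocrit, 0.1% parasitemia final) were exposed to compounds in RPMI 1640 with 0.5% Albumax at 37 C, 5% CO2. Growth inhibition was scored as reduced luminescence.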
NS1 function inh – inhibitors of influenza NS1 protein function. Potency, µM (series often up to 46.1 µM), without a hit: at the top dose activity, positive = more growth. actives 0.4% (n = 270,000); note: potency is the fitted concentration of half-maximal effect; actives are rising curves; nearly all actives have a fitted effect of over 50% in size
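Growth recovery, yeast-based: influenza A NS1 expressed in S. cerevisiae causes slow growth, and suppressors are detected by OD600. The parent strain without NS1 is used as positive control.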
SARS PLpro yeast – SARS-CoV PLP inhibition in yeast; AID 485353; actives 0.19% (n = 330,000); S. cerevisiae expressing SARS-CoV PLpro, growth rescue; Potency, µM (series often up to 32.9 µM), inactives show at the highest dose activity, positive = growth rescue, actives largely listed as activators; note: potency is the fitted concentration of half-maximal effect; 0% is about no effect; nearly all actives have a fitted effect of over 55% in size
* hit, by the source's call. Unless noted, calls come from the whole dose curve.

Results for O=C1NC(c2ccc3c(c2)OCO3)Oc2ccccc21 (stereo not drawn) ?
Shiga toxin inh: -15; Pf growth 96h: 5.2µM*; CHX counter: -1; Pf growth 48h: 52%; NS1 function inh: 7%; SARS PLpro yeast: -3%

Results for Cc1cc(C)c(NC(=O)OCCN2CCOCC2)c(C)c1 ?
Shiga toxin inh: -6; Pf growth 96h: 0.23µM*; CHX counter: 8; Pf growth 48h: 2%; NS1 function inh: 1%; SARS PLpro yeast: 1%

Results for COc1ccc(CCNC(=O)c2cccc(S(=O)(=O)NC(C)c3ccccc3)c2)cc1 (stereo not drawn) ?
Pf growth 96h: -23%; Pf growth 48h: inconclusive; SARS PLpro yeast: -41%

What do the screens show for `Cc1nn(S(=O)(=O)c2ccccc2)c(C)c1S(=O)(=O)N1CCC(C)CC1`?
Shiga toxin inh: 10; Pf growth 96h: 17%; CHX counter: -1; Pf growth 48h: 28%; NS1 function inh: -6%; SARS PLpro yeast: -1%

How did COc1ccc(NC(=O)CN(C)C(=O)c2cc(-c3ccncc3)nc3ccccc23)cc1 do in these assays?
Shiga toxin inh: -9; Pf growth 96h: inconclusive; CHX counter: -1; Pf growth 48h: inconclusive; NS1 function inh: -6%; SARS PLpro yeast: 3%

How did CCn1cc(C(=O)NCc2ccccc2)c(=O)c2cc(F)c(N3CCN(C(=O)c4ccco4)CC3)cc21 do in these assays?
Shiga toxin inh: -8; Pf growth 96h: 1.7µM*; CHX counter: -5; NS1 function inh: 10%; SARS PLpro yeast: 8%

Results for Cc1cc(N2Cc3ccccc3C2)ccc1C=O ?
Shiga toxin inh: 70*; Pf growth 96h: inconclusive; CHX counter: 19*; Pf growth 48h: -26%; NS1 function inh: -40%; SARS PLpro yeast: -10%

How did Cc1nn2c(N3CCOCC3)cc(C(C)(C)C)nc2c1-c1ccc(Cl)cc1 do in these assays?
Shiga toxin inh: 3; Pf growth 96h: -7%; CHX counter: -1; Pf growth 48h: -17%; NS1 function inh: 3%; SARS PLpro yeast: 2%

What do the screens show for `COc1ccc2nc(NC(=O)CS(=O)(=O)Cc3ccccc3)sc2c1`?
Shiga toxin inh: -2; Pf growth 96h: -26%; CHX counter: 3; Pf growth 48h: 20%; SARS PLpro yeast: 2%

How did Cc1cc(C)nc(SCc2nnc(SCc3ccccc3Cl)o2)n1 do in these assays?
Shiga toxin inh: -6; CHX counter: 7; Pf growth 48h: inconclusive; NS1 function inh: -32%; SARS PLpro yeast: -15%

What do the screens show for `COc1ccc(N(C)C(=O)C2CCN(S(=O)(=O)c3cccc4nonc34)CC2)c(OC)c1`?
Shiga toxin inh: -5; Pf growth 96h: 9.3µM*; CHX counter: -4; Pf growth 48h: inconclusive; NS1 function inh: -5%; SARS PLpro yeast: -2%

How did COc1ccc(CNC(=O)c2cccc(C)c2[N+](=O)[O-])cc1 do in these assays?
Shiga toxin inh: 23; Pf growth 96h: inconclusive; CHX counter: -2; Pf growth 48h: -6%; NS1 function inh: -16%; SARS PLpro yeast: inconclusive

Results for COc1ccc(Oc2coc3cc(OC(=O)c4cccs4)ccc3c2=O)cc1 ?
Shiga toxin inh: -5; Pf growth 96h: 4.1µM*; CHX counter: 7; Pf growth 48h: 54%; NS1 function inh: -7%; SARS PLpro yeast: 1%

How did COC(=O)C(N)Cc1ccc(Cl)cc1 (stereo not drawn) do in these assays?
Pf growth 96h: 1%; Pf growth 48h: -5%; NS1 function inh: 5%

Results for O=C(COC(=O)c1ccccc1Br)Nc1cc(S(=O)(=O)N2CCOCC2)ccc1N1CCCC1 ?
Shiga toxin inh: 17; Pf growth 96h: inconclusive; CHX counter: -1; Pf growth 48h: inconclusive; NS1 function inh: 3%; SARS PLpro yeast: 1%

How did CC(=O)c1cnc(Nc2ccc(C)cc2)s1 do in these assays?
Shiga toxin inh: 45*; Pf growth 96h: 59%; CHX counter: 30*; Pf growth 48h: 49%; NS1 function inh: -6%; SARS PLpro yeast: -2%

Results for O=C(c1ccco1)N1CCN(c2cc(C(F)(F)F)nc3ncnn23)CC1 ?
Shiga toxin inh: -14; Pf growth 96h: 13µM*; CHX counter: -8; Pf growth 48h: 5%; NS1 function inh: -4%; SARS PLpro yeast: 8%

How did O=C(c1ccc([N+](=O)[O-])c(CS(=O)(=O)c2ccc(Cl)cc2)c1)N1CCCC1 do in these assays?
Shiga toxin inh: -10; Pf growth 96h: -2%; CHX counter: 0; Pf growth 48h: -9%; SARS PLpro yeast: -1%

How did CCOC(=O)N1CCc2c(sc3c2C(=O)NC(c2ccc(-c4ccc(Cl)cc4)o2)N3)C1 (stereo not drawn) do in these assays?
NS1 function inh: -2%

What do the screens show for `O=C(N/N=C/c1cccc2nccnc12)c1ccccc1O`?
Shiga toxin inh: 37*; Pf growth 96h: inconclusive; CHX counter: 19*; Pf growth 48h: inconclusive; NS1 function inh: -10%; SARS PLpro yeast: -2%

What do the screens show for `Cc1ccc(CNC(=O)CN(Cc2cccs2)C(=O)C2(C)CC(=O)N=C3C=CC=CN32)cc1` (stereo not drawn)?
Shiga toxin inh: -10; Pf growth 96h: 1.7µM*; CHX counter: -2; Pf growth 48h: 11%; NS1 function inh: 8%; SARS PLpro yeast: 3%

What do the screens show for `CC[n+]1c(/C=C/N(C)c2ccccc2)oc2ccccc21`?
Shiga toxin inh: -5; Pf growth 96h: -14%; CHX counter: -2; Pf growth 48h: 0.93µM*; NS1 function inh: 2%; SARS PLpro yeast: -14%

How did CC(C)CN1CCN(Cc2ccc(Oc3ncccn3)cc2)CC1CCO (stereo not drawn) do in these assays?
Shiga toxin inh: 9; Pf growth 96h: 4%; CHX counter: 0; Pf growth 48h: 1%; NS1 function inh: 2%; SARS PLpro yeast: 1%

Results for Cc1nn(CC(=O)NCCCN2CCCCC2C)c(=O)c2cccn12 (stereo not drawn) ?
Shiga toxin inh: -3; Pf growth 96h: -6%; CHX counter: -2; Pf growth 48h: 28%; NS1 function inh: 3%; SARS PLpro yeast: -17%

Results for O=C(c1ccccc1)N1CCN(c2nc3ccc([N+](=O)[O-])cc3s2)CC1 ?
Shiga toxin inh: 10; Pf growth 96h: -19%; CHX counter: 4; Pf growth 48h: -3%; NS1 function inh: 0%; SARS PLpro yeast: 1%

What do the screens show for `Cc1ccc(C)c(Nc2c([N+](=O)[O-])cc(C(=O)N3CC(=O)Nc4ccccc43)cc2[N+](=O)[O-])c1`?
Shiga toxin inh: -22; Pf growth 96h: 13µM*; CHX counter: -3; Pf growth 48h: inconclusive; NS1 function inh: inconclusive; SARS PLpro yeast: -1%
